The source of these data is PubChem BioAssay.

The structures appear in SMILES notation. Active and inactive are the calls of the source. Unless noted, the rule behind the calls is not given here.

Test [1] concerns XIP peptide (Xip251-270) binding. Put plainly: XIP fragment 251-270 binding compounds – biochemical, small-molecule microarray, fluorescence 635/667 nm, 0.1 µg/mL protein, primary screen (AID 1182). The following applies: fluorescent protein binding, 635 nm, higher = more signal, called active from +8 up or from −8 down.
For another test, the system named is XIP peptide (Xip251-270). Nature of the test: compounds binding XIP fragment 251-270 – biochemical, small-molecule microarray, fluorescence 635/667 nm, 0.5 µg/mL protein, primary screen (AID 1183). The conditions noted are these: fluorescence 635 nm, higher = more signal.
The nature of test [2]: blood-stage malaria parasite viability loss – strain 3D7, DAPI fluorescence, 100 nL, primary screen (AID 1184).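 Note: parasites grown inside human red blood cells in medium with human serum.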 The conditions noted are these: P. falciparum 3D7 growth, 3 d, higher = more signal.
Test [3] has as its target Homeobox protein Hox-A13 (Mus musculus) (UniProt Q62424). Put plainly: disruptors of Hoxa13 oligonucleotide interaction – biochemical, fluorescence polarization, labeled oligonucleotide, primary screen (AID 1185). The following applies: Hoxa13:DNA binding, 15 min, higher = more signal, called active from +8 up or from −8 down. In general terms: Fluorescence polarisation rises when a labelled molecule tumbles more slowly, as on binding a larger partner.

Test [4] in a line: blockers of DNA damage checkpoint Chk1 activation – imaging, HeLa, hydroxyurea, phospho-Chk1 antibody, percent positive cells, primary screen (AID 1186). The conditions noted are these: hydroxyurea-induced phospho-Chk1 immunofluorescence imaging, higher = more signal.
The nature of test [5]: blockers of DNA damage checkpoint Chk1 activation – imaging, HeLa, hydroxyurea, phospho-Chk1 nuclear intensity, primary screen (AID 1187). The following applies: hydroxyurea-induced phospho-Chk1 immunofluorescence imaging, higher = more signal.

Homeobox protein Hox-A13 (Mus musculus), sequence (Q62424 whole entry, looked up): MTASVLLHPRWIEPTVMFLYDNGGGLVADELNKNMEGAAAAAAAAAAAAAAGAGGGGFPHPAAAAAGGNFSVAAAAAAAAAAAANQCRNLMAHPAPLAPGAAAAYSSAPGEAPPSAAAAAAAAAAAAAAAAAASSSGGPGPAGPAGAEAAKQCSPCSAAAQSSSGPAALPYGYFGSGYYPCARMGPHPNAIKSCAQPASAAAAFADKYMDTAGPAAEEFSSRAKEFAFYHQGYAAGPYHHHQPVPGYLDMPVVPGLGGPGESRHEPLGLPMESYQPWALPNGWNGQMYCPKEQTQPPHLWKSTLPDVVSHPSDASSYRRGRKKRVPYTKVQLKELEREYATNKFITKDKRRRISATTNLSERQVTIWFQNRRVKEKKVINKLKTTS

Take `O=C1C2C=CC(C(O)c3cccc4ccccc34)N(Nc3ccccc3)C2C(=O)N1c1ccccc1` (stereo unspecified): the composite z-score in test [1] is 0.179 (inactive); with XIP peptide (Xip251-270), 0.807. Further, the z-score was -0.176 in test [2], -0.231 (inactive) in test [3], 0.107 (inactive) in test [4] and -0.294 (inactive) in test [5].

Consider `CN(C)CCCCNC(=O)[C@H]1C[C@H]2C(=O)N[C@@H](CCCC[N+](C)(C)C)C(=O)N2[C@H]1c1cccc(OCCO)c1`, for which the composite z-score in test [1] was 1.42 (inactive); in the test with XIP peptide (Xip251-270) it was 0.689. Also, the z-score in test [2] is -0.0344; in test [3] it was -3.83 (inactive); in test [4], -0.0589 (inactive); in test [5], -0.216 (inactive).

As for `CC[C@@H]1[C@@H]2C3C(=O)N(CC)C(=O)C3CC(=O)[C@@H]2[C@H](c2ccc(C)cc2)N1S(=O)(=O)c1ccc(C)cc1` (stereo partly specified), the composite z-score in test [1] is -0.363 (inactive); with XIP peptide (Xip251-270), 0.73. Besides, the z-score in test [2] was -0.226; in test [3] it was -3.54 (inactive); in test [4], -1.51 (inactive); in test [5] it was -1.33 (inactive).

Turning to `CC(=O)NCCCC[C@@H]1NC(=O)[C@@H]2C[C@H](C(=O)NCCCC[N+](C)(C)C)[C@H](c3cccc(OCCO)c3)N2C1=O`, the values for the composite z-score (in test [1]; with XIP peptide (Xip251-270)) were 0.383 (inactive) and 0.446, respectively. Also, the z-score in test [2] was -0.102; in test [3] it was -2.25 (inactive); in test [4], -0.349 (inactive); in test [5] it was -0.317 (inactive).

With `CCOC(=O)C1=CC[C@@H](c2ccccc2)N(S(=O)(=O)c2ccc(C)cc2)[C@H]1C=C(C)C`, the composite z-score in test [1] was 0.568 (inactive); in the test on XIP peptide (Xip251-270), 0.721. Besides, the z-score in test [2] is -2.17; in test [3], -0.721 (inactive); in test [4], 0.213 (inactive); in test [5], 0.0493 (inactive).

In the case of `C=CCC(OC(C)=O)[C@@H]1[C@@H](N(Cc2cc3ccccc3o2)C(=O)Cc2ccc(OC)cc2)c2cc(OCCCO)ccc2N1C(=O)c1ccc(-c2ccccc2)cc1` (stereo partly specified), the results for the composite z-score (in test [1]; in the test on XIP peptide (Xip251-270)) were -0.341 (inactive) and -0.236, respectively. Besides, the z-score is -2.84 in test [2], -1.11 (inactive) in test [3], 0.298 (inactive) in test [4] and 0.549 (inactive) in test [5].

Regarding `COC(=O)[C@@]1(Cc2ccccc2)[C@H]2c3cc(C(=O)N4CCCC4)n(Cc4ccc(OC(F)(F)F)cc4)c3C[C@H]2CN1C(=O)c1ccccc1`, the figures for the composite z-score (in test [1]; in the test on XIP peptide (Xip251-270)) were 0.511 (inactive) and 0.408, respectively. Moreover, the z-score in test [2] is -1.4; in test [3] it was -3.01 (inactive); in test [4], 0.182 (inactive); in test [5] it was -0.781 (inactive).

Regarding `C=CCOC(=O)[C@H]1[C@@H]2C(=O)O[C@@H](c3ccccc3)[C@@H](c3ccccc3)N2[C@@H](c2ccc(OCCOC(=O)[C@H]3C[C@H]4C(=O)N[C@@H](CCCCN(C)C)C(=O)N4[C@H]3c3ccc(O)cc3)cc2)[C@]12C(=O)Nc1ccccc12`, the composite z-score in test [1] was 0.275 (inactive); in the test on XIP peptide (Xip251-270), 0.582. Moreover, the z-score in test [2] was -0.216; in test [3] it was 4.13 (inactive); in test [4], -0.685 (inactive); in test [5], -0.308 (inactive).

As to `CC(C)NC(=O)[C@@]1(Cc2ccccc2I)c2ccccc2C(=O)N(Cc2ccccc2C(F)(F)F)[C@H]1c1ccc(CO)cc1`, the results for the composite z-score (in test [1]; with XIP peptide (Xip251-270)) were 0.52 (inactive) and 0.815, respectively. The z-score is -1.09 in test [2], -3.19 (inactive) in test [3], -0.195 (inactive) in test [4] and 0.0078 (inactive) in test [5].

Regarding `COC(=O)[C@@]1(Cc2ccc(OC)cc2)[C@H]2c3cc(C(=O)N(C)C)n(Cc4cc(C)n(C)n4)c3C[C@H]2CN1C(=O)c1ccccc1`, the composite z-score was 0.254 (inactive) in test [1] and 0.762 in the test on XIP peptide (Xip251-270). Also, the z-score is -1.63 in test [2], -5.1 (inactive) in test [3], 0.53 (inactive) in test [4] and 0.263 (inactive) in test [5].

As for `CCCNC(=O)[C@@]1(Sc2ccc(C)cc2)CC(=O)N(Cc2ccccc2)[C@@H]1c1ccc(CO)cc1I`, the composite z-score was 0.334 (inactive) in test [1] and 0.889 in the test with XIP peptide (Xip251-270). The z-score in test [2] was 0.179; in test [3] it was -2.54 (inactive); in test [4], 0.264 (inactive); in test [5] it was 0.372 (inactive).

Regarding `C=C(COC)C(=O)CC[C@H](OC(=O)c1ccccc1-c1ccccc1C(=O)O)c1ccc(OCCO)cc1`, the values for the composite z-score (in test [1]; in the test with XIP peptide (Xip251-270)) were 0.0817 (inactive) and 0.264, respectively. The z-score in test [2] was -1.84; in test [3], -5.78 (inactive); in test [4], -0.33 (inactive); in test [5], -0.537 (inactive).

With `COCCCNC(=O)[C@@H]1c2ccccc2C(=O)N(Cc2cc(F)cc(C(F)(F)F)c2)[C@H]1c1ccc(CO)cc1`, the composite z-score in test [1] was -0.0408 (inactive); in the test on XIP peptide (Xip251-270) it was -0.0784. Further, the z-score in test [2] is -0.288; in test [3], -2.79 (inactive); in test [4], 0.0176 (inactive); in test [5], -0.299 (inactive).

Regarding `COCCOC(=O)N1C(=O)[C@@]2(c3cc(C#CCNC(N)=O)ccc31)[C@H](C(=O)N1CCCCCCC1)[C@H]1C(=O)O[C@H](c3ccccc3)[C@H](c3ccccc3)N1[C@@H]2c1ccc(OCCO)cc1`, the composite z-score in test [1] is 0.0447 (inactive); in the test on XIP peptide (Xip251-270), 0.28. Also, the z-score in test [2] was -1.77; in test [3], -15.8 (active); in test [4] it was -0.0977 (inactive); in test [5] it was -0.64 (inactive).

On to `C=C(/C(=C/C[C@@H](OC(C)=O)c1ccccc1OCCO)c1cnc2ccccc2c1)C(C)C`, for which the composite z-score in test [1] was 0.143 (inactive); in the test on XIP peptide (Xip251-270) it was 0.339. Further, the z-score in test [2] is -2.62; in test [3], -5.18 (inactive); in test [4], 0.642 (inactive); in test [5], 0.0715 (inactive).

Take `COc1cccc(C)c1NC(=O)O[C@H]1[C@H](OC(=O)Nc2ccccc2)[C@H](OC(=O)Nc2ccccc2)[C@@H](OC)O[C@@H]1CO`: the composite z-score in test [1] is 1.57 (inactive); in the test on XIP peptide (Xip251-270), 0.401. The z-score is -1.51 in test [2], -5.38 (inactive) in test [3], -0.0198 (inactive) in test [4] and 0.136 (inactive) in test [5].
